Data from PubChem BioAssay AID1984 (Sanford-Burnham Center for Chemical Genomics, 2009).
In all, about 290,000 compounds went through this assay and about 35 (0.01%) were called active.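 How the source made its calls: active means EGFP signal decrease of at least 30% at 10 µM or well 3 SD below plate mean, unless failing retest; inactive means the rest, including hits failing retest or dose response.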 This excerpt belongs to a sample that is enriched for actives.

molecular target: p/CIP-EGFP fusion (nuclear receptor coactivator 3, mouse) (UniProt Q05BA5); assay: p/CIP-EGFP fusion destabilizers, primary screen, fluorescence, F442A cells (AID 1984); conditions: 16 h, at 10 µM, stronger effect = higher value
Sequence (Q05BA5 1-1403): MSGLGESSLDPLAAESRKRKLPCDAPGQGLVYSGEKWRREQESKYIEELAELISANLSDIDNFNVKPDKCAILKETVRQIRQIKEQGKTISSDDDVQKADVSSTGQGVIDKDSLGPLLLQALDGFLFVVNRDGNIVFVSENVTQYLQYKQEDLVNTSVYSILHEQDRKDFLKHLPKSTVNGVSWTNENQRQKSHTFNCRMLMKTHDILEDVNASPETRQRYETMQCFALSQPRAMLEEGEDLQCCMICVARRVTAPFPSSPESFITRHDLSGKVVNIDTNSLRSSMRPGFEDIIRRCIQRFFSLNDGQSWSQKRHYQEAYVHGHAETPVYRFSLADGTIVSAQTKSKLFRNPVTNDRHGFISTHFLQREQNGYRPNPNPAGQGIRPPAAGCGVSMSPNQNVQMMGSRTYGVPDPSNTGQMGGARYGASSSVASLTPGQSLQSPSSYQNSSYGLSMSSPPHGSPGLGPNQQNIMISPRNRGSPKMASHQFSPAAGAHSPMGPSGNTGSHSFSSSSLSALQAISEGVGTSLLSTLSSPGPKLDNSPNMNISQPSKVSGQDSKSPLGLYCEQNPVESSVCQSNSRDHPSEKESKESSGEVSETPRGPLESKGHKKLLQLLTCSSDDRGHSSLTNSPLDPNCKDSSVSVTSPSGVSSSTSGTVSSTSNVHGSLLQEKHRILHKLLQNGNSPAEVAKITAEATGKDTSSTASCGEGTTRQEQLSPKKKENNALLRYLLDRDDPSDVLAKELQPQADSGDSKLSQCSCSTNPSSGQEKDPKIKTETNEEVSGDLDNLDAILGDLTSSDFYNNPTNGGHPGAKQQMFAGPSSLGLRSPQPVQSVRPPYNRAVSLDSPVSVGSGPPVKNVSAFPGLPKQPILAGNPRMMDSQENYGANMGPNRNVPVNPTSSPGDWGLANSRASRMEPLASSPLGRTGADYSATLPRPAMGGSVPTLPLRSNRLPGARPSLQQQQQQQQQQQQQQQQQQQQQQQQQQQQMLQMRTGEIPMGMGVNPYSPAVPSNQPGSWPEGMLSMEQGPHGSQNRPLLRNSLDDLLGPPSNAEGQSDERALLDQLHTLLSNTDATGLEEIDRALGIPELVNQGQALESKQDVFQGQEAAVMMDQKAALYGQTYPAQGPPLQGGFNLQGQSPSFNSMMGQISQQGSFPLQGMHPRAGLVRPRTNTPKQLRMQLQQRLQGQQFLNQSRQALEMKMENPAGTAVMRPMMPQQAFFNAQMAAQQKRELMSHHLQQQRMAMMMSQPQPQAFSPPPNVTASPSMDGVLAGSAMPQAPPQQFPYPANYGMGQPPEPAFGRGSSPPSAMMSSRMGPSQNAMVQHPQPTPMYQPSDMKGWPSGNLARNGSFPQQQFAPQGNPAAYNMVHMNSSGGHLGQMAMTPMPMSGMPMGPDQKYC

Decrease of EGFP signal, inactive:
COc1ccc(C(=O)C2CCCN(S(=O)(=O)c3cccc(C)c3)C2)c(C)c1 (configuration not stated) -15.7%, C=CCNC(=S)NNC(=O)COc1c(Cl)cc(Cl)cc1Cl -6.1%, CCc1ccc(C(=O)NN=C2CCCCCC2)s1 -8.5%, COC(=O)Cn1cnc2scc(-c3ccc(C)c(C)c3)c2c1=O 4.1%, COc1ccccc1N(CC(=O)NC1CCCC1)C(=O)C1(C)CC(=O)N=C2C=CC(C)=CN21 (configuration not stated) -13.7%, COc1cccc(NC(=O)NCCN2CCCCC2)c1 -6.2%, O=C(OCC(=O)N1CCN(C(=O)c2ccco2)CC1)c1cccc(O)c1 2.2%, COc1ccc(C(=O)NC(=S)NC2CCCCC2)cc1 -9.4%, CCSc1nc(O)c(C(c2cccc(OC)c2)c2c(O)nc(SCC)[nH]c2=O)c(=O)[nH]1 -4%, Nc1nnc2c(C(F)(F)F)nc3ccccc3n12 -5.5%, CC(C)(C)NC(=O)C(c1ccc(Cl)cc1)N(CCO)C(=O)c1snc(C(N)=O)c1N (configuration not stated) 2.5%, COc1ccc(CCNC(=O)CCc2cn(C)c3ccccc23)c(OC)c1 -1.8%, Cc1c(S(=O)(=O)N2CC(C)CC(C)C2)c(=O)n(C)c(=O)n1C (configuration not stated) 4.7%, COc1ccc(C)cc1Nc1n[n+](-c2ccccc2)c(-c2cccc(Cl)c2Cl)s1 6.4%, COc1ccc(OC)c(C(=O)NC(CC(N)=O)c2ccc(N3CCC(N4CCCCC4)CC3)c([N+](=O)[O-])c2)c1 (configuration not stated) -7.7%, NC(=O)C(Cc1ccccc1)NC(=O)C12CC3CC(CC(C3)C1)C2 (configuration not stated) -4.8%, CC(C)CCOc1ccc(C(=O)C[N+]2(C)CCOCC2)cc1 -10%, CS/C(=C\C(=O)c1ccco1)Nc1ccccc1Cl -2.4%, CN(C)CCN(C(=O)C1CCCCC1)c1nc2cc3c(cc2s1)OCO3 -21.2%, Cc1ccc(NC(=O)CSc2nnc(CNC(=O)c3ccccc3F)o2)cc1Cl -13%, COc1ccc(NC(=O)CSc2nc(SC)ns2)c(OC)c1 -9.3%, COc1cc(OC)cc(C(=O)NCCCn2ccnc2)c1 1.6%, COc1cccc(NC(=O)N2CCCC2C(=O)NC2CCCCC2)c1 (configuration not stated) -18.1%, COCCNC(=O)CSc1nc2sccc2c(=O)n1-c1ccccc1 -15.6%, C/C(CC(=O)NCc1ccc(Cl)cc1)=N\NC(=O)COc1ccc(C)cc1Br 2.8%, NC(=O)c1ccc(Nc2ccc3c(c2)CCC3)c([N+](=O)[O-])c1 -5%, OC(CNC1CCCC1)COc1ccc(F)cc1 (configuration not stated) 26.4%, COc1ccccc1CN1CCN(Cc2cc(OC)c(OC)cc2OC)CC1 -13.1%, Cc1ccc(C(=O)NC2CCN(C(=O)Nc3ccccc3Cl)CC2)cc1 5.4%, CC(C)(C)C1CCc2c(sc3nc(SCC(N)=O)nc(N)c23)C1 (configuration not stated) -4.6%, CCCN(CCC)S(=O)(=O)c1ccc(C(=O)N2CC3CCC(CC3)C2)cc1 -5.7%, COc1ccc(-c2n[nH]c3c2CN(C(=O)c2ccc(F)cc2)CC3)cc1 -14.3%, CC(=O)c1cccc(NC(=O)CN2C(=O)c3cccnc3Oc3ccc(Cl)cc32)c1 -7.6%, COc1ccc(NS(=O)(=O)c2ccc(N3CCN(CCO)CC3)c([N+](=O)[O-])c2)cc1 -28.7%, O=C(C[n+]1cc(Br)cc2ccccc21)c1ccc(F)cc1 -1.9%, COc1cccc(OCC(O)CNC(=O)c2oc3c(C)c(C)ccc3c2C)c1 (configuration not stated) -15.6%, CC(=O)c1cccc(NC(=O)C2CCN(C(=O)c3ccccc3Cl)CC2)c1 4.2%, CCc1ccc(OCC(=O)N(Cc2ccccc2)C2CCS(=O)(=O)C2)cc1 (configuration not stated) -11.2%, COc1cc2ccccc2cc1C(=O)Nc1ccccc1C -1.6%, CC(C)(C)OC(=O)NC(Cc1ccccc1)C(=O)NC(CSC1CCCCO1)C(=O)NN (configuration not stated) 1%, CN(C)S(=O)(=O)c1cccc(NC(=O)COC(=O)C2(c3ccccc3F)CCCC2)c1 -3%, CC1CCN(C(=O)c2ccccc2NC(=O)Cc2ccccc2)CC1 -1.7%, O=C(O)CCCCCNc1ncnc2ccc(Br)cc12 -16.6%, Cc1cccc(NC(=O)c2ccc([N+](=O)[O-])o2)c1 1.2%, CCCCC(=O)Nc1c2c(nn1-c1ccc([N+](=O)[O-])cc1)CS(=O)(=O)C2 -0.5%, Cc1nc2nc(SCC(=O)Nc3cccc(F)c3)[nH]c2cc1Br -0.1%, Cc1ccc(NC(=S)Nc2ncccc2C)c(C)c1 -3.8%, Cc1cc(-c2nnc(SCC(=O)Nc3ccc(S(N)(=O)=O)cc3)n2N)n[nH]1 -53.2%, O=C(NCCCn1ccnc1)/C(=C\c1ccccc1F)NC(=O)c1ccccc1 -21.2%, COc1ccccc1NC(=O)CSc1nnc(CNC(=O)c2ccccc2F)o1 -0.3%, CC1(C)C=C2[C@H]3CC[C@@H]4[C@@]5(C)CCC(=O)C(C)(C)[C@@H]5CC[C@@]4(C)[C@]3(C)CC[C@@]2(C(=O)O)CC1 -6.3%, COc1ccc(N2CCN(C(=O)c3cccs3)CC2)cc1 -8%
